From PubChem BioAssay (NCI)
Compounds without any hit were thinned out: in the full panel of roughly 83,000, 20% have a hit.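 Percent growth is the endpoint: 0 to 100 indicates growth inhibition (40 means 60% inhibition), 0 means no net growth, and negative values indicate cell death.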 Active and inactive are the calls of the source. Rule for the calls: active = growth percent below 10; inactive = the rest.

Assays:
Assay in all cases: NCI-60 one-dose screen, 48 h (100 = growth as untreated, 0 = no growth, -100 = all killed)
Conditions in all cases: 10 µM unless noted
[1] = tested on: DU-145 prostate
[2] = tested on: K-562 leukemia
[3] = tested on: MALME-3M melanoma
[4] = tested on: MDA-MB-231 breast
[5] = tested on: RXF 393 renal
[6] = tested on: SF-268 CNS
[7] = tested on: SF-295 CNS
[8] = tested on: SF-539 CNS
[9] = tested on: UACC-257 melanoma
[10] = tested on: M14 melanoma

Measured: growth

O=c1c2cc(F)ccc2sc2c(NCCO)nc3ccccc3c12
inactive: [1] 112% | [2] 98.3% | [3] 120% | [4] 98.1% | [5] 109% | [6] 103% | [7] 104% | [8] 99.9% | [9] 104% | [10] 114%

Cc1ccc(C(=O)NCCNc2nccc(-c3c(-c4cccc(F)c4)nc4sccn34)n2)cc1
inactive: [1] 62.9% | [2] 48.7% | [3] 47.3% | [4] 72.5% | [5] 39.9% | [6] 60% | [7] 62.5% | [8] 90.1% | [9] 75.1% | [10] 44%

CCCCCCCCCCCCCCCCCCOc1ccccc1CCCOP(=O)(O)OCC[N+](C)(C)C
inactive: [1] 75% | [2] 69.2% | [3] 89.5% | [4] 78.2% | [5] 11.1% | [6] 62.5% | [7] 52.4% | [8] 91.4% | [9] 88% | [10] 77.7%

Cn1cc(-c2cc3ncnc(Nc4ccc(CC(=O)Nc5cc(C(C)(C)C)nn5C)cc4)c3s2)cn1
inactive: [1] 40.3% | [2] 17% | [3] 56.7% | [4] 47.7% | [6] 51.8% | [7] 58.1% | [8] 47.4% | [9] 83.9% | [10] 39.2%
active: [5] 9.8%

C=C(C)[C@@H]1CC[C@]2(N=C=O)CC[C@]3(C)[C@H](CC[C@@H]4[C@@]5(C)Cc6c([nH]c7ccccc67)C(C)(C)[C@@H]5CC[C@]43C)[C@@H]12
active: [2] 3.74%
inactive: [1] 63.2% | [3] 101% | [4] 68.4% | [5] 81.6% | [6] 80.7% | [7] 111% | [8] 89.3% | [9] 109% | [10] 70.5%

COc1ccc2nc(NC(=O)c3cccnc3Nc3ccc(S(N)(=O)=O)cc3)sc2c1
inactive: [1] 105% | [2] 70.9% | [3] 103% | [4] 106% | [5] 113% | [6] 82.6% | [7] 92.8% | [8] 100% | [9] 113% | [10] 113%

CC(C)n1cnc2c(Nc3cccc(Cl)c3)nc(N[C@H]3CCCC[C@@H]3N)nc21
inactive: [1] 49.7% | [2] 35.5% | [3] 45.5% | [4] 32.6% | [5] 53.2% | [6] 46.5% | [7] 76.3% | [8] 71.3% | [9] 64.1% | [10] 40.9%

CCOC(=O)C1=C(N)Oc2c(sc3c(CC)cccc23)C1c1ccc(F)cc1 (stereo not given)
active: [5] -4.56%
inactive: [1] 46.3% | [2] 10.7% | [3] 42.1% | [4] 73.1% | [6] 48.9% | [7] 11.8% | [8] 13.4% | [9] 55.7% | [10] 38.2%

CCOC(=O)Cn1c(=O)c2c(c3ccccc3n2C)n2nnc(-c3ccccc3)c12
inactive: [1] 111% | [2] 84.8% | [3] 118% | [4] 103% | [5] 108% | [6] 95.2% | [7] 110% | [8] 102% | [9] 102% | [10] 97.6%

NC(=O)C1(Nc2ccc(Br)cc2)CCCC1
inactive: [1] 119% | [2] 116% | [3] 108% | [4] 101% | [5] 115% | [6] 106% | [7] 106% | [8] 89.8% | [9] 101% | [10] 97.1%

Cc1cc(-c2cc(C)c(N)cc2C)c(C)cc1N
inactive: [1] 121% | [2] 54.7% | [3] 84.2% | [4] 82.8% | [5] 111% | [6] 95.9% | [7] 84.1% | [8] 97.5% | [9] 90.5% | [10] 65.6%

CC(=O)c1ccc(Nc2nc(C(C)=O)c(C)s2)cc1
inactive: [1] 102% | [2] 88.7% | [3] 105% | [4] 98% | [5] 101% | [6] 98% | [7] 98.6% | [8] 103% | [9] 103% | [10] 104%

COc1ccc(-c2nn(C(=O)c3cc(OC)c(OC)c(OC)c3)c3cc(N)ccc23)cc1
active: [2] 8.96% | [7] 7.45% | [8] -24%
inactive: [1] 10.1% | [3] 68.2% | [4] 29.9% | [5] 14.6% | [6] 27.4% | [9] 86.4% | [10] 24.4%

COc1cc(Nc2nc(NCCN)nc3cc[nH]c(=O)c23)cc(OC)c1
inactive: [1] 65% | [2] 75.8% | [3] 46.9% | [4] 75.7% | [5] 58.7% | [6] 77.3% | [7] 102% | [8] 76.3% | [9] 72.5% | [10] 49.7%

COc1nc2ccccc2cc1-c1nc2c(cnn2-c2ccc(Br)cc2)c(=O)[nH]1
inactive: [1] 24.5% | [2] 16.3% | [3] 52.6% | [4] 66.9% | [6] 41.3% | [7] 16.9% | [9] 46.9%
active: [5] -7.26% | [8] -31.7% | [10] -7.56%

NCCCNc1nc2ccccc2c2c(=O)c3cc(F)cc(F)c3sc12
inactive: [1] 73.4% | [3] 73.6% | [4] 18.2% | [5] 63.6% | [6] 81.7% | [7] 105% | [9] 100%
active: [2] -42.9% | [8] -92.3% | [10] -85.2%

Cc1ccc(C(CC(=O)O)c2c(C)[nH][nH]c2=O)cc1 (stereo not given)
active: [4] -33.1%
inactive: [1] 106% | [2] 90.8% | [3] 99.4% | [5] 102% | [6] 94.9% | [7] 102% | [8] 97% | [9] 104% | [10] 96.7%

Oc1c(I)cc(I)cc1CNCCCN(Cc1ccccn1)Cc1ccccn1
active: [1] -45.8% | [2] 5.96% | [3] -73.2% | [4] -66.2% | [5] -86.6% | [6] -27.3% | [7] -83.6% | [8] -88.3% | [9] -41.5% | [10] -72%

O=C(/C=C/c1cccc2ccccc12)c1ccc(NC(=O)c2ccccc2CN2C(=O)c3ccccc3C2=O)cc1
inactive: [1] 42.7% | [2] 20.2% | [3] 79.6% | [4] 58.4% | [5] 91.5% | [6] 75.4% | [7] 96.4% | [8] 90.2% | [9] 88% | [10] 72.8%

COc1ccc(CNC(=O)C(=O)[C@H](Cc2ccccc2)NC(=O)c2[nH]c3ccccc3c(=O)c2C)cc1
inactive: [1] 104% | [2] 92.9% | [3] 107% | [4] 95.6% | [5] 104% | [6] 101% | [7] 103% | [8] 98.7% | [9] 98.9% | [10] 99.6%

N#Cc1ccc(NC(=O)c2sc3nc4c(cc3c2N)C(=O)CCC4)cc1
inactive: [1] 94.9% | [2] 108% | [3] 89.3% | [4] 109% | [5] 119% | [6] 102% | [7] 82.4% | [8] 99.8% | [9] 106% | [10] 106%

Cc1cccc(NC2=C(Cl)C(=O)c3nc(C)ccc3C2=O)c1
inactive: [6] 58.2% | [7] 12.7%
active: [1] -80.2% | [2] 2.91% | [3] -75.3% | [4] -75.1% | [5] -19.8% | [8] -79% | [9] -80.2% | [10] -45%

COc1cc(CCCO)c(OC)c(OC)c1OC
inactive: [1] 109% | [2] 104% | [3] 100% | [4] 109% | [5] 108% | [6] 101% | [7] 106% | [8] 97.1% | [9] 103% | [10] 110%

O=c1ccc(N=Nc2ccc([N+](=O)[O-])cc2)ccc1O
inactive: [1] 38.4% | [2] 13.7% | [3] 22.9% | [4] 13.9% | [5] 46% | [6] 23.2% | [7] 12.6% | [8] 16.7% | [9] 21.9% | [10] 44.6%

Cc1cccc2c(=O)c3c(sc12)c(NCc1ccccc1)nc1ccccc13
inactive: [1] 102% | [2] 101% | [3] 110% | [4] 89.4% | [5] 107% | [6] 107% | [7] 98.9% | [8] 102% | [9] 104% | [10] 103%

O=C(Nc1nc2ccc(F)cc2s1)c1cccnc1Nc1ccc(Cl)cc1Cl
inactive: [1] 30% | [4] 34.5% | [5] 44.4% | [6] 28.9% | [8] 43.1% | [9] 28.1% | [10] 37%
active: [2] 4.08% | [3] -15.9% | [7] 4.3%

NC1=C(c2nn[nH]n2)C(c2ccccc2Cl)c2ccc3ccccc3c2O1 (stereo not given)
inactive: [1] 93.4% | [2] 22.6% | [3] 64% | [4] 63.7% | [5] 79.3% | [6] 73.2% | [7] 88.9% | [8] 79.2% | [9] 84.7% | [10] 61.3%
